An excerpt weighted towards active compounds, which were near 4.1% of everything screened.
ALR H2O2 inh: inhibitors of human sulfhydryl oxidase ALR; P55789; purified ALR, DTT oxidation, H2O2 HRP-luminol luminescence; inhibition, % (concentration not given with the values); actives 3.8% (n = 290,000); AID 485317;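 active means mean replicate inhibition above about 79%, with every replicate also reaching it, limit read from the data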
F508del corr: CFTR F508del correction in bronchial cells; CFBE cells, YFP halide quenching; stimulated with forskolin plus potentiator P3; % fluorescence drop versus neutral controls; activity (quench increase), % at 7.58 µM; actives 0.36% (n = 350,000);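 active means mean added fluorescence quench of at least 8% versus neutral control, with both replicates also reaching 8%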;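 further: cells transiently co-express mutant CFTR-F508del with the halide-sensitive YFP; corrector assay measuring rescue of mutant channel to the surface after 24 h compound exposure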
PglD DTNB: inhibitors of Campylobacter jejuni PglD acetyltransferase; purified PglD enzyme, DTNB colorimetric CoA detection; inhibition, % at 12.5 µM; actives 0.098% (n = 360,000); AID 602405; in the data active means inhibition above about 16%, passing the limit was not always enough
Env fusion inh: inhibitors of HIV Env-mediated cell fusion | HeLa-JRFL Env/CEM21 cell fusion, luciferase | inhibition, % at 12.3 µM | actives 1.1% (n = 360,000) | AID 651610;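 active means mean replicate inhibition score of at least 50 and every replicate individually at or above 50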;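 further: 0% = plate neutral controls and 100% = maraviroc near 300 nM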
CASP6 VEID inh: inhibitors of human caspase-6; inhibition, % at 12.5 µM; purified caspase-6, Z-VEID-R110 cleavage fluorescence; AID 686996; actives 0.53% (n = 350,000);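 active means mean inhibition across replicates at least about 35%, with every replicate also reaching that limit, limit read from the data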;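 further: 0% = median of neutral control wells and 100% = no fluorescence left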
NSD2 HMT inh: inhibitors of human histone methyltransferase NSD2 | actives 0.54% (n = 310,000) | NSD2 peptide methylation, AlphaScreen, 120 min | AID 743445 | inhibition, % at 12.5 µM; in the data active means inhibition above about 50%
Target sequence (O96028 whole entry, looked up): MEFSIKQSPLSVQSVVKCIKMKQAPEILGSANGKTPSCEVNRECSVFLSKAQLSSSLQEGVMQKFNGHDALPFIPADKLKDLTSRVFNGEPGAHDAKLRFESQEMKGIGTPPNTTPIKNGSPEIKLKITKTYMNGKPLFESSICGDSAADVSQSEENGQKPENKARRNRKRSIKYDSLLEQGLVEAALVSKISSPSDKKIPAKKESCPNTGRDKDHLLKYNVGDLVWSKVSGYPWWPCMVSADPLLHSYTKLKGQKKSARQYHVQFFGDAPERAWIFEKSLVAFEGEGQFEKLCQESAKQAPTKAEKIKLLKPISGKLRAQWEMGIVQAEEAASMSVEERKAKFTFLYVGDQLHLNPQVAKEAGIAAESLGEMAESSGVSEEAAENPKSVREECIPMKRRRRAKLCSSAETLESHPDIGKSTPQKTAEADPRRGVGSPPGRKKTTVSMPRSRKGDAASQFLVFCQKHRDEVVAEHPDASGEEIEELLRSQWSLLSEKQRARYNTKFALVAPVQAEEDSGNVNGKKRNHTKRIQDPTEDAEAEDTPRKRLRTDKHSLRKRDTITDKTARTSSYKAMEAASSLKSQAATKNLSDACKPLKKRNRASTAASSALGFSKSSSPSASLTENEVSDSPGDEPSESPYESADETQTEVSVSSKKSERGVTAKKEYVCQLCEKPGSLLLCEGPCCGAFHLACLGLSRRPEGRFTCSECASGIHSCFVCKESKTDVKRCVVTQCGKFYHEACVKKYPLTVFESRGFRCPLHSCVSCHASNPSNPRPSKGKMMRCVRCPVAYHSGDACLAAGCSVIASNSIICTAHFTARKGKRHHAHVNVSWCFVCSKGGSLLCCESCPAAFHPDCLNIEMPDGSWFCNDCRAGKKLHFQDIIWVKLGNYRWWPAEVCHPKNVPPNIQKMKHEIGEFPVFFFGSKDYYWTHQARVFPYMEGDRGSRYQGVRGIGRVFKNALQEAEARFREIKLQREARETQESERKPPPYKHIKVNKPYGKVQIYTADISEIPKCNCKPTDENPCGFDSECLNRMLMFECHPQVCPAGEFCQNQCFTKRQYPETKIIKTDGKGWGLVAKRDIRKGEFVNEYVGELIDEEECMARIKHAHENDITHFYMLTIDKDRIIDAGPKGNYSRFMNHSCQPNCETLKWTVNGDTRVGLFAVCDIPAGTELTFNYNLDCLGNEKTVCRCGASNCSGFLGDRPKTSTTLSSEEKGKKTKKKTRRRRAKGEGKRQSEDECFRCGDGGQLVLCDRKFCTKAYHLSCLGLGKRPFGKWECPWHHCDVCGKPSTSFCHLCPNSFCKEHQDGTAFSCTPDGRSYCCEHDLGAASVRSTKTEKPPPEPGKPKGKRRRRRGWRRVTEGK
CASP1 counter: blocks human caspase-1 in a selectivity counter-screen; shares compounds with CASP6 VEID inh; purified caspase-1, Z-YVAD-R110 cleavage fluorescence; activity change, negative = inhibition, % at 35 µM; 100 tested, under 10 active;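 active means compounds lowering fluorescence whose fitted half-maximal concentration is no more than twice their top tested dose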
AlphaScreen art: counter-screen for NSD2 inhibitors: AlphaScreen artifacts; shares compounds with NSD2 HMT inh; AlphaScreen artifact counterscreen, preloaded methylated H4 peptide; actives 9.4% (n = 1,500); AC35, µM (titrated, usually from 10 µM), inactives show at the top dose activity change, negative = signal loss; call rule not given here
Numbers without * were called inactive; · = no result shown; [ ] = remark or other dose.

SMILES | ALR H2O2 inh | F508del corr | PglD DTNB | Env fusion inh | CASP6 VEID inh | NSD2 HMT inh | CASP1 counter | others
CCCN1C[C@H](C)[C@H](OC)CN(C)C(=O)c2cc(NS(=O)(=O)c3cn(C)cn3)ccc2OC[C@H]1C | · | 1 | -2 | · | -1 | · | ·
COc1ccccc1CN1C[C@H](C)[C@H](OC)CN(C)C(=O)c2cc(NC(C)=O)ccc2OC[C@H]1C | · | -2 | 1 | 5[16.7 µM] | · | · | ·
C[C@H](CO)N1C[C@H](C)[C@H](CN(C)C(=O)c2ccc(F)cc2)OCc2ccccc2-c2c(n(C)c3ccccc23)C1=O | · | 4 | 3 | · | -1 | · | ·
C[C@@H]1CN([C@@H](C)CO)C(=O)c2cccc(NC(=O)C3CCCCC3)c2O[C@H]1CN(C)C(=O)Nc1ccc(F)cc1 | · | 1 | 2 | · | 3 | · | ·
COc1cc(NC(C)CCCN)c2ncccc2c1 (stereo unspecified) | 25 | 2 | -7 | · | 91* | · | 1
O=C1NC(=O)C(=Cc2ccccc2[N+](=O)[O-])S1 | · | 0 | 2 | -11 | 67* | 34 | 4
O=c1cc2c(=O)oc3cc(O)c(O)oc3c2c(O)c1O | · | -1 | -3 | -16 | 95* | · | -8
O=C(OCc1nnc(-c2ccccc2)o1)c1ccc([N+](=O)[O-])s1 | -27 | -1 | 2 | -4 | 99* | -1 | 1
O=C(Nc1ccc2nc3n(c(=O)c2c1)CCCCC3)c1c(F)ccc([N+](=O)[O-])c1F | 6 | -1 | -3 | 15 | 60* | 25 | 14
CCC(=O)N1CC2(C1)CN(CC1CCCCC1)[C@@H](CO)c1c2c2ccc(OC)cc2n1C | · | 0 | · | · | 7 | · | ·
C/C(CC(=O)N1CCCC1)=N\NC(=O)c1cc2ccccc2cc1O | 7 | -22 | · | -16 | 39* | 70* | 13
Oc1cc2c(cc1O)[C@H]1c3ccc(O)c(O)c3OC[C@@]1(O)C2 | · | 3 | -2 | · | 37* | 109* | -2 | AlphaScreen art=4µM*
Cc1ccc(C(C)C)c(OCC(=O)NCC(c2cccs2)N2CCOCC2)c1 (stereo unspecified) | -3 | -10 | 0 | -16 | 0 | -2 | ·
O=C(COC(=O)c1ccc([N+](=O)[O-])s1)Nc1ccccc1 | · | · | 8 | · | · | 69* | 0 | AlphaScreen art=-1%
CCOc1ccc(-c2nc(=S)[nH][nH]2)cc1 | · | · | · | · | · | 0 | ·
O=c1c(O)cccc2cc(O)c(O)c(O)c12 | 100* | 1 | 2 | 56* | 98* | 128* | -10 | AlphaScreen art=1.6µM*
CN(C)C(=O)C[C@@H]1C[C@H]2c3cc(NC(=O)NC4CCCC4)ccc3O[C@H]2[C@H](CO)O1 | · | -4 | -1 | -16[16.7 µM] | 0 | · | ·
CCCC#Cc1ccc2c(c1)O[C@H](CN(C)S(=O)(=O)c1cccc(F)c1)[C@H](C)CN([C@H](C)CO)S2(=O)=O | · | -2 | 1 | 43[16.7 µM] | -1 | · | ·
O=C(COC(=O)c1ccc([N+](=O)[O-])s1)Nc1cccc(S(=O)(=O)NC2=NCCCCC2)c1 | -33 | 1 | · | 2 | 98* | · | 13
O=C(Nc1ccc(S(=O)(=O)Nc2cnc3ccccc3n2)cc1)c1ccc(Cl)c([N+](=O)[O-])c1 | · | 0 | 2 | 18 | 62* | 10 | -4
COC(=O)[C@@H]1[C@@H](CO)[C@@H]2Cn3c(ccc(-c4ccccc4OC)c3=O)[C@@H]2N1C(=O)c1cccnc1 | · | -3 | 3 | · | 1 | · | ·
CCNC(=O)C[C@H]1CC[C@H]2[C@H](COc3ccc(NC(=O)Nc4cccc(OC)c4)cc3C(=O)N2C)O1 | · | 1 | 0 | -8[16.7 µM] | · | · | ·
CCNC(=O)Nc1ccc2c(c1)C(=O)N(C)[C@@H]1CC[C@@H](CC(=O)NCCN3CCCC3)O[C@H]1CO2 | · | -2 | 2 | -6[16.7 µM] | · | · | ·
COc1ccc(C(=O)NCC(c2cccnc2)N2CCN(c3ccccc3OC)CC2)cc1OC (stereo unspecified) | 50 | -2 | 8 | 21 | 0 | · | ·
COc1cc(N(C(C)=O)c2ccc(O)c(C(=O)O)c2)c2ncccc2c1 | · | 4 | 2 | 15 | 44* | 86* | -2 | AlphaScreen art=-2%
SMILES | ALR H2O2 inh | F508del corr | PglD DTNB | Env fusion inh | CASP6 VEID inh | NSD2 HMT inh | CASP1 counter | others
CN(C)CCCNc1cc(O)c2ncccc2c1 | 17 | -3 | -7 | 9 | 87* | · | 6
CC[C@H](CO)Oc1cc(NCc2cccc(N)c2)c2ncn(C(C)C)c2c1 | · | -1 | · | 13 | 46* | · | -4
Cc1cc(C=O)c(C)n1-c1cc(C(=O)O)cc(C(=O)O)c1 | -6 | -1 | · | -7 | 41* | 84* | 7 | AlphaScreen art=-5%
CCOc1c(O)ccc(/C=C2\SC(=S)NC2=O)c1[N+](=O)[O-] | 99* | 4 | · | 10 | 61* | 53* | 9 | AlphaScreen art=-5%
CC(=O)Nc1ccc(-c2csc(NCc3ccccc3)n2)cc1 | 13 | -1 | · | -42 | -1 | 2 | ·
C[C@@H]1CN([C@@H](C)CO)C(=O)Cc2cc(NS(=O)(=O)c3cccs3)ccc2O[C@H]1CN(C)S(=O)(=O)c1ccccc1 | · | 3 | 1 | -11[16.7 µM] | 0 | · | ·
COc1cccc(C(=O)CSc2nccn2C)c1 | 15 | 1 | -1 | -5 | -1 | 4 | ·
C[C@H](CO)N1C[C@H](C)[C@@H](CN(C)C(=O)c2cccc(F)c2)Oc2cc(C#CC3CCCC3)ccc2S1(=O)=O | · | -1 | · | 5[16.7 µM] | · | · | ·
Cc1ccc(CNc2ccc3c(c2)ncn3C)cc1 | 67 | · | 2 | -55 | · | 41 | ·
COCCN(C(=O)COC(=O)c1cc2c(s1)CCC2)c1c(N)n(Cc2ccccc2)c(=O)[nH]c1=O | 1 | 3 | 6 | · | 80* | 72* | -1
COCCOC(=O)N1C(=O)[C@@]2(c3cc(C#CC4(O)CCCCCC4)ccc31)[C@H](c1ccc(OCCO)cc1)N1[C@H](c3ccccc3)[C@H](c3ccccc3)OC(=O)[C@H]1[C@@H]2C(=O)N1CCN(c2ncccn2)CC1 | · | 0 | · | -10[16.7 µM] | 0 | · | ·
CO[C@@H]1CN(C)C(=O)c2cc(NC(=O)c3nc4ccccc4s3)ccc2OC[C@@H](C)N(Cc2ccccc2)C[C@H]1C | · | -5 | 1 | · | 1 | · | ·
C[C@@H](NC(=O)C[C@@H]1C[C@@H]2c3cc(NS(C)(=O)=O)ccc3O[C@@H]2[C@@H](CO)O1)c1ccccc1 | · | -1 | 4 | -10[16.7 µM] | 2 | · | ·
O=C(COC(=O)c1ccc([N+](=O)[O-])s1)Nc1ccc(F)cc1 | -20 | 4 | 1 | 2 | 98* | · | 2
CO[C@H]1CN(C)C(=O)c2cc(NC(C)=O)ccc2OC[C@@H](C)N(C(=O)CC2CC2)C[C@H]1C | · | 1 | 0 | -105[16.7 µM] | 56* | · | -8
CCC(=O)N1[C@H](C(=O)N2CCc3ccccc3C2)[C@@H](CO)[C@@H]2Cn3c(cccc3=O)[C@@H]21 | · | 0 | 1 | · | 1 | · | ·
COc1ccc2nc(-c3ccccc3)nc(SCC(=O)NCC3CCCO3)c2c1 (stereo unspecified) | 5 | -2 | 1 | 18 | 0 | 1 | ·
O=C(CCN1C(=O)/C(=C/c2cccs2)SC1=S)Nc1ccc(O)cc1 | -21 | 0 | -4 | 13 | -9 | 3 | ·

Bioassay records: PubChem, Broad Institute
